Measured values reported in the supplement of paper PMC4380459.

These molecules were tested on tubulin (bovine brain) (assay: tubulin polymerization end-point dOD, fold change relative to DMSO vehicle; higher = more polymerization (stabilization)). Conditions: 50 µM; 60 min; 37 °C.
Description: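 In-vitro tubulin polymerization assay (Cytoskeleton HTS kit) with 4 mg/ml bovine brain tubulin in G-PEM buffer and compound at 50 uM (0.5% DMSO). Turbidity was read at 340 nm every minute for 1 h at 37 C. The end-point change in OD (dOD) was converted to % fold change relative to the DMSO vehicle (0%), and runs were scaled using DMSO and Taxol controls. The paper calls >20% an effect, 20-40% weak and >40% strong; positive values mean stabilization, negative values destabilization. Scale: negative = destabilization.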
`COc1ccccc1Nc1nc(-c2ccc(S(C)(=O)=O)cc2)cs1` was tested, and the “tubulin polymerization end-point dOD” value was 104%.
With `CC(=O)c1c(C)[nH]c(C(=O)Nc2ccc(N3CCCC3=O)cc2)c1C` the “tubulin polymerization end-point dOD” value was -9.36%.
In the case of `Cc1ccc(C(=O)CSc2nc3c(C)cccc3cc2C#N)cc1`, the “tubulin polymerization end-point dOD” value is reported as -15.2%.
`COc1ccccc1NC(=S)N(Cc1ccccc1)Cc1cc2ccc(C)cc2[nH]c1=O` was tested, and the “tubulin polymerization end-point dOD” value was 272%.
`COc1ccc(OC)c(NC(=O)CSc2nc3cc4c(cc3cc2C)CCC4)c1` was tested, and the “tubulin polymerization end-point dOD” value was 20.5%.
In the case of `COc1ccc(-n2nnnc2SCc2cc3c(cc2Br)OCO3)cc1`, the “tubulin polymerization end-point dOD” value is reported as -14.8%.
For `COC(=O)Nc1nc2cc(Sc3ccccc3)ccc2[nH]1` [Fenbendazole], the “tubulin polymerization end-point dOD” value was -27.1%.
`O=C(Nc1ncc(Cc2ccc(Cl)cc2)s1)c1cnccn1` was tested, and the “tubulin polymerization end-point dOD” value was -97.6%.
With `Cc1ccc2[nH]c(=O)c(CN(CC3COCCO3)C(=O)Nc3ccccc3Cl)cc2c1` (stereo not given) the “tubulin polymerization end-point dOD” value was 23.1%.
In the case of `COc1ccc(OCc2nnc(SCC(N)=O)n2-c2cc(C)ccc2C)cc1`, the “tubulin polymerization end-point dOD” value is reported as -39.4%.
For `O=c1[nH]c(/C=C/c2ccccc2)nc2sc3c(c12)CCCC3`, the “tubulin polymerization end-point dOD” value was -32.9%.
With `O=c1[nH]c(/C=C/c2ccccc2F)nc2ccccc12` the “tubulin polymerization end-point dOD” value was 21.3%.
In the case of `Cn1c(C(=O)Nc2ccc(-c3nccs3)cc2)cc(Br)c1Br`, the “tubulin polymerization end-point dOD” value is reported as 15.5%.
With `COc1ccc(Cc2cnc(NC(=O)c3sc4ccccc4c3Cl)s2)cc1` the “tubulin polymerization end-point dOD” value was 169%.
In the case of `CCc1cc2cc(OC)ccc2nc1SCC(=O)Nc1ccccc1C`, the “tubulin polymerization end-point dOD” value is reported as 104%.
In the case of `CC(=O)c1c(C)[nH]c(C(=O)Nc2ccc(N3CCCC3)cc2)c1C`, the “tubulin polymerization end-point dOD” value is reported as 27.6%.
For `Cc1cccc(N2CCN(C(=O)c3cc(Cl)ccc3Cl)CC2)c1`, the “tubulin polymerization end-point dOD” value was -45.7%.
With `Cc1cc2nc(/C=C/c3cccs3)sc2cc1C` the “tubulin polymerization end-point dOD” value was 43.1%.
In the case of `COc1ccc(C)cc1NC(=O)CSc1nc2ccc(C(C)C)cc2cc1C#N`, the “tubulin polymerization end-point dOD” value is reported as -41.3%.
With `CS(=O)(=O)N1CCCc2cc(C(=O)Cn3cnc4scc(-c5ccc(F)cc5)c4c3=O)ccc21` the “tubulin polymerization end-point dOD” value was -30.9%.
`CC1Cc2ccccc2N1C(=O)CSc1nnc(-c2cc3ccccc3cc2O)n1C` (stereo not given) was tested, and the “tubulin polymerization end-point dOD” value was -10.6%.
In the case of `O=C(Nc1ncc(Cc2ccc(Cl)cc2Cl)s1)c1cnccn1`, the “tubulin polymerization end-point dOD” value is reported as 6.51%.
`COc1cc(C2NC(=O)c3ccccc3N2)cc2c1OCO2` (stereo not given) was tested, and the “tubulin polymerization end-point dOD” value was -31.5%.
In the case of `Nc1c(C(=O)c2ccccc2)sc2nc3c(cc12)CCCC3`, the “tubulin polymerization end-point dOD” value is reported as 59.7%.
For `O=c1c(Cl)c(N2CC=C(c3ccccc3)CC2)cnn1-c1nc2ccccc2[nH]1`, the “tubulin polymerization end-point dOD” value was -22.9%.
`CC(=O)N1c2ccc(NC(=O)c3cc4cccc(C)c4nc3C)cc2CC1C` (stereo not given) was tested, and the “tubulin polymerization end-point dOD” value was 0.65%.
`O=C(c1cncn1-c1ccccc1)N1CCN(c2cccc(Cl)c2)CC1` was tested, and the “tubulin polymerization end-point dOD” value was -50%.
With `N#Cc1ccsc1NC(=O)C1COc2ccccc2C1` (stereo not given) the “tubulin polymerization end-point dOD” value was -10.4%.
For `COc1ccc(Cl)cc1NC(=O)C1CCCN1C(=O)Nc1ccccc1OC` (stereo not given), the “tubulin polymerization end-point dOD” value was -2.01%.
For `O=C(Nc1ncc(Cc2ccccc2)s1)c1sc2ccccc2c1Cl`, the “tubulin polymerization end-point dOD” value was -14.2%.
In the case of `COc1ccc(/C=N/NC(=O)c2cccc(F)c2)cc1I`, the “tubulin polymerization end-point dOD” value is reported as 10.5%.
With `Cc1ccc(C(=O)Nc2nc3ccc(Cl)cc3s2)cn1` the “tubulin polymerization end-point dOD” value was -82.9%.
In the case of `COc1ccc2cc(CN(Cc3ccco3)C(=O)c3cccs3)c(=O)[nH]c2c1`, the “tubulin polymerization end-point dOD” value is reported as 91.2%.
In the case of `COc1ccc2cc(CN(Cc3ccccc3Cl)C(=O)Nc3ccccc3OC)c(=O)[nH]c2c1`, the “tubulin polymerization end-point dOD” value is reported as -4.53%.
With `Cc1cccc2cc3c(N)c(C(=O)N4CCCc5ccccc54)sc3nc12` the “tubulin polymerization end-point dOD” value was -46.4%.
With `CCOc1ccc2nc(SCC(=O)Nc3ccc(OC)cc3OC)c(C)cc2c1` the “tubulin polymerization end-point dOD” value was 14.5%.
With `CCc1ccccc1NC(=O)CSc1nc2cc3c(cc2cc1CC)OCO3` the “tubulin polymerization end-point dOD” value was -65%.
In the case of `COc1ccc2nc(SCC(=O)Nc3ccccc3Br)c(C#N)cc2c1`, the “tubulin polymerization end-point dOD” value is reported as 14.8%.
In the case of `Cc1ccc(/C=N\NC(=O)COc2ccccc2Br)c(C)c1`, the “tubulin polymerization end-point dOD” value is reported as -56.5%.
`Cc1ccc(Nc2nc(N)nc(CN3C(=O)NC(C)(c4ccccc4)C3=O)n2)cc1` (stereo not given) was tested, and the “tubulin polymerization end-point dOD” value was 48.1%.
